# Measurements reported in PubChem BioAssay.
# Results filed as inconclusive are left out. Activity calls are given as the source filed them.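 How the source made its calls, unless noted: active means differentiation response of at least 50%, scaled between solvent and reference control, from cells with both markers; inactive means the rest.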
# Columns and labels:
# [1] = rapamycin-like changes in RPL19A-GFP expression – cell-based, S. cerevisiae, multiplex flow cytometry, primary screen (AID 1862; in the data active means percent of DMSO control GFP below about 86%;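 further: lower values mimic rapamycin by blocking the RPL19A rise seen in DMSO cells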); conditions: S. cerevisiae RPL19A-GFP strain, flow cytometry fluorescence, 3 h; at 10 µM; stronger effect = lower value
# [2] = TOR pathway GLN3 branch reporter MEP2-GFP changes – S. cerevisiae, multiplex flow cytometry, primary screen (AID 1867;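 active means GFP response, as percent of the DMSO control, above the screen-wide mean plus 3 SD, about 139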;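 further: median GFP channel fluorescence of barcode-gated MEP2-GFP cells measured by flow cytometry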); conditions: S. cerevisiae MEP2-GFP strain, 3 h, at 10 µM, stronger effect = higher value, 100% means same as DMSO wells
# [3] = TOR pathway RTG branch CIT2 reporter changes – S. cerevisiae, GFP fusion, multiplex flow cytometry, primary screen (AID 1870;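 active means percent response above a set limit, the screen-wide mean plus 3 SD, cut at about 130% in these data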;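 further: barcoded CIT2-GFP strain pooled with four other GFP strains with rapamycin as positive control; median GFP fluorescence per well over plate mean of DMSO wells so 100% = DMSO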); conditions: S. cerevisiae CIT2-GFP expression, 3 h, at 10 µM, stronger effect = higher value
# [4] = TOR pathway LAP4-GFP level changes – S. cerevisiae, multiplex flow cytometry, primary screen (AID 1873;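 active means GFP signal, as percent of the solvent control, above the screen mean plus 3 SD, about 149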); conditions: S. cerevisiae LAP4-GFP expression, 3 h, at 10 µM, stronger effect = higher value
# [5] = yeast AGP1-GFP level changes, GLN3 branch – cell-based, multiplex flow cytometry, S. cerevisiae, primary screen (AID 1887;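 active means GFP signal above the screen-wide mean plus 3 SD, that is over about 124.5% of the solvent control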;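 further: AGP1-GFP fusion strain of S. cerevisiae within a five-strain barcoded multiplex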); conditions: 3 h, at 10 µM, stronger effect = higher value
# [6] = reduced mouse 2C T cell binding to pMHC/ICAM-1 vesicles – MLPCN validation set, flow cytometry, LFA-1/ICAM-1 modulator project, pilot screen (AID 2523;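 active means response below a set limit, under 55% cells CD8-positive and vesicle-bound, and CD8 cells' 90th-percentile brightness under 279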;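 on vesicle binding response: mean PE anti-B7-1 fluorescence of CD8+ cells relative to row control; 100% = QL9-loaded vesicles with DMSO vehicle in the same plate row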); conditions: 2C mouse CD8+ T cells, at 7 µM, stronger effect = lower value; double positive events: measured here: CD8+/vesicle+ event percentage
# [7] = molecular target: Integrin beta-1 (Homo sapiens) + Integrin alpha-4 (Homo sapiens) (UniProt P13612+P05556); assay: alpha4beta1 integrin LIBS antibody binding reduction – U937 cells, HUTS-21 mAb, flow cytometry, validation set, VLA-4 allosteric modulator project, pilot screen (AID 2674;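 active means inhibition above 50%, about 3 SD of the validation set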;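 further: antibody binding induced by the VLA-4 ligand LDV present at three times its Kd; 0% = LDV ligand with antibody and no compound and 100% = antibody without LDV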); conditions: HUTS-21 LIBS mAb binding, at 6.7 µM, stronger effect = higher value, binding induced by LDV ligand
# Sequence of Integrin beta-1 (Homo sapiens) + Integrin alpha-4 (Homo sapiens) (P05556 whole entry, looked up): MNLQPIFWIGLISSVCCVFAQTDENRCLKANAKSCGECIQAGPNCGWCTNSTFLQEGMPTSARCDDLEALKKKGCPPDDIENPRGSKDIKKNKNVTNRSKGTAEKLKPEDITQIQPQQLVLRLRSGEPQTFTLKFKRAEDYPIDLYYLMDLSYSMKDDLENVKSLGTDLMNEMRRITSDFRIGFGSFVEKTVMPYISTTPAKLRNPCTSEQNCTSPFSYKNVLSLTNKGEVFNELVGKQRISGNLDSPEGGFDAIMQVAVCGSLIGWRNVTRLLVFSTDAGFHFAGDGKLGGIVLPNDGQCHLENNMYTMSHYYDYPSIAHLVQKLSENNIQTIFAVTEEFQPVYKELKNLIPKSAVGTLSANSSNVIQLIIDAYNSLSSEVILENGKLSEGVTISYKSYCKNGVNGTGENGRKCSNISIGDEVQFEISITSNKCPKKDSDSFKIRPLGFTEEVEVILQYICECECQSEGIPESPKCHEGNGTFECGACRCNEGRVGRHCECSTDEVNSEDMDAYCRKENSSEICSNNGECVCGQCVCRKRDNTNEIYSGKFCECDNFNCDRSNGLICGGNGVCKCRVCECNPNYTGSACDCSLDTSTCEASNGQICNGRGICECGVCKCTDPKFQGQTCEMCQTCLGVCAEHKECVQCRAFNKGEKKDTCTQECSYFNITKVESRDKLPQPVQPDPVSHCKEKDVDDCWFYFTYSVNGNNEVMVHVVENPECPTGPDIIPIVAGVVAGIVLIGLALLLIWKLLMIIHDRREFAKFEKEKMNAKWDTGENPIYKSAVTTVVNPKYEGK
# Sequence of Integrin beta-1 (Homo sapiens) + Integrin alpha-4 (Homo sapiens) (P13612 whole entry, looked up): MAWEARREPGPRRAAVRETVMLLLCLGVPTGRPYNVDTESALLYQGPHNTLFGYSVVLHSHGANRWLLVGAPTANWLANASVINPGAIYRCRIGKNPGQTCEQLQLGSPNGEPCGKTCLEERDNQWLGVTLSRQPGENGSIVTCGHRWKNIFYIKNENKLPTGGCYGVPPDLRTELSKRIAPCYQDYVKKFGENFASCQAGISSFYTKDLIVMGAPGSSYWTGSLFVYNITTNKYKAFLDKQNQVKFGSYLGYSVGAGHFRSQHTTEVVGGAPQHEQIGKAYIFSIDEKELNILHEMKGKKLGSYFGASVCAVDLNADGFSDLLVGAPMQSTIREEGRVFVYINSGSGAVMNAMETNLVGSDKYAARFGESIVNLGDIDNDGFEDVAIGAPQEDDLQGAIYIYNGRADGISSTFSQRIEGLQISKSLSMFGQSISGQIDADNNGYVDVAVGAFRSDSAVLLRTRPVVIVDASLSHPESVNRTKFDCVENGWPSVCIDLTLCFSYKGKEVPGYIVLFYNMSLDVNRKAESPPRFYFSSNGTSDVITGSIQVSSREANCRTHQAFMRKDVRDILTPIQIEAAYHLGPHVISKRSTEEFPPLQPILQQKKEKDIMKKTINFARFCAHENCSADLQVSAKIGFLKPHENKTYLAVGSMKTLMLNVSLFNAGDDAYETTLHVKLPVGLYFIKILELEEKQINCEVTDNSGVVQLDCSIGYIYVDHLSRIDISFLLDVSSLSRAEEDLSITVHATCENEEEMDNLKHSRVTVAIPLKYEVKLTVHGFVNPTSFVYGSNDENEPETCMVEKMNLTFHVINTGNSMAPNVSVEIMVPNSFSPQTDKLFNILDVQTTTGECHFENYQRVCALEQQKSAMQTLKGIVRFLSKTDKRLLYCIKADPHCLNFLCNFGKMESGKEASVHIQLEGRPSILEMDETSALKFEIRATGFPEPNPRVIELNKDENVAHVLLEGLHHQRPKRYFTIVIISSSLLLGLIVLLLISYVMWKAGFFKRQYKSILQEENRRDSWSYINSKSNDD
# [8] = calorie-restriction mimetic ROS inhibitors, yeast – validation compound set, pilot screen (AID 2706;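 active means superoxide response below 65% of plate, a cut near 3 SD across the whole screen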;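 further: yeast exposed to compound for one week at 30 degrees C before staining; 100% = mean of all compound wells on the same plate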); conditions: S. cerevisiae aging, superoxide DHE fluorescence; at 10 µM; stronger effect = lower value
# [9] = molecular target: Beta-adrenergic receptor kinase 1 (Homo sapiens) (UniProt P25098); assay: GRK2 binders displacing RNA aptamer, biochemical, validation, human GRK2, bead flow cytometry (AID 488806;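 active means aptamer binding inhibition above 30%, about 3 SD of noise from non-fluorescent compounds; inactive means inhibition at or below 30%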); conditions: bead-bound GRK2, FAM-aptamer displacement, at 10 µM, stronger effect = higher value
# Sequence of Beta-adrenergic receptor kinase 1 (Homo sapiens) (P25098 whole entry, looked up): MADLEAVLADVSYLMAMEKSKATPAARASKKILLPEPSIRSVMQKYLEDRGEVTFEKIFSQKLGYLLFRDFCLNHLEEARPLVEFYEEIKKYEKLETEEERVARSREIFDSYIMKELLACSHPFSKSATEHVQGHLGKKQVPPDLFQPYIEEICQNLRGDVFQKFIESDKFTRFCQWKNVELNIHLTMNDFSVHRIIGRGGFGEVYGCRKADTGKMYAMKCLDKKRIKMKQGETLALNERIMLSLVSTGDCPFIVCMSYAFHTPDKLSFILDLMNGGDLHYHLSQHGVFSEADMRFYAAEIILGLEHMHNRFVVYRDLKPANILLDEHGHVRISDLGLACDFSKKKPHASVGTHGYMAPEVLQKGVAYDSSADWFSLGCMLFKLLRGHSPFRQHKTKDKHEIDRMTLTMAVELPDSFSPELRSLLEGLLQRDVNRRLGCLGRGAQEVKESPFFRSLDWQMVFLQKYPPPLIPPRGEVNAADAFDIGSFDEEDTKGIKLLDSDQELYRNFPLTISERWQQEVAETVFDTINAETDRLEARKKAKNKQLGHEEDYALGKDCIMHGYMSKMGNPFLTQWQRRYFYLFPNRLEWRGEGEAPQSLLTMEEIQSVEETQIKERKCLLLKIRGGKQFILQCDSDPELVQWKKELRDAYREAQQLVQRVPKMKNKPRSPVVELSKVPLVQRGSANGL
# [10] = molecular target: Beta-2 adrenergic receptor (Homo sapiens) (UniProt P07550); assay: agonist-induced loss of surface beta2AR – cell-based, FAP fluorogen, flow cytometry, validation set, pilot screen (AID 504459;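 active means percent response above 42, roughly 3 SD of non-fluorescent test compounds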;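 further: agonist-driven loss of surface beta2AR via internalization measured by FAP dye flow cytometry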); conditions: Am2.2-beta2AR cells, at 10 µM, stronger effect = higher value
# Sequence of Beta-2 adrenergic receptor (Homo sapiens) (P07550 whole entry, looked up): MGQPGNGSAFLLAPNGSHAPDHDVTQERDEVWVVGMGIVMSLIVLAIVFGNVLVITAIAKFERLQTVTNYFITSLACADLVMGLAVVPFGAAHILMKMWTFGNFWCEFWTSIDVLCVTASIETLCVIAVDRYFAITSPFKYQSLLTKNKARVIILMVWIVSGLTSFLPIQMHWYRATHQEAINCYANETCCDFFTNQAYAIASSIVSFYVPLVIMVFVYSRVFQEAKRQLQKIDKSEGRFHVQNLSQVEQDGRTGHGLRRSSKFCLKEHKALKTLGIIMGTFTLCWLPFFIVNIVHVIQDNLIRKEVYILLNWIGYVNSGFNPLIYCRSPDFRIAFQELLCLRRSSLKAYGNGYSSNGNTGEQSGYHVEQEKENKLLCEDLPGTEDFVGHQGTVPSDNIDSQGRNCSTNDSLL
# [11] = molecular target: AP-2 complex subunit beta (Homo sapiens) (UniProt P63010); assay: beta-arrestin/AP2 interaction blockers – biochemical, validation set, GST-AP2 beads, flow cytometry, pilot screen (AID 504541;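 active means inhibition above 54%, about 3 SD of non-fluorescent compounds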;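 further: AP2 carries R879A mutation and is captured from E. coli lysate; bead-bound FITC arrestin peptide fluorescence measuring arrestin peptide binding to AP2; 0% = DMSO wells and 100% = excess unlabeled arrestin peptide control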); conditions: FITC arrestin peptide, at 10 µM, stronger effect = higher value, AP2 beta2 appendage fragment, R879A mutant
# Sequence of AP-2 complex subunit beta (Homo sapiens) (P63010 whole entry, looked up, the tested form may be a part, one chain of several): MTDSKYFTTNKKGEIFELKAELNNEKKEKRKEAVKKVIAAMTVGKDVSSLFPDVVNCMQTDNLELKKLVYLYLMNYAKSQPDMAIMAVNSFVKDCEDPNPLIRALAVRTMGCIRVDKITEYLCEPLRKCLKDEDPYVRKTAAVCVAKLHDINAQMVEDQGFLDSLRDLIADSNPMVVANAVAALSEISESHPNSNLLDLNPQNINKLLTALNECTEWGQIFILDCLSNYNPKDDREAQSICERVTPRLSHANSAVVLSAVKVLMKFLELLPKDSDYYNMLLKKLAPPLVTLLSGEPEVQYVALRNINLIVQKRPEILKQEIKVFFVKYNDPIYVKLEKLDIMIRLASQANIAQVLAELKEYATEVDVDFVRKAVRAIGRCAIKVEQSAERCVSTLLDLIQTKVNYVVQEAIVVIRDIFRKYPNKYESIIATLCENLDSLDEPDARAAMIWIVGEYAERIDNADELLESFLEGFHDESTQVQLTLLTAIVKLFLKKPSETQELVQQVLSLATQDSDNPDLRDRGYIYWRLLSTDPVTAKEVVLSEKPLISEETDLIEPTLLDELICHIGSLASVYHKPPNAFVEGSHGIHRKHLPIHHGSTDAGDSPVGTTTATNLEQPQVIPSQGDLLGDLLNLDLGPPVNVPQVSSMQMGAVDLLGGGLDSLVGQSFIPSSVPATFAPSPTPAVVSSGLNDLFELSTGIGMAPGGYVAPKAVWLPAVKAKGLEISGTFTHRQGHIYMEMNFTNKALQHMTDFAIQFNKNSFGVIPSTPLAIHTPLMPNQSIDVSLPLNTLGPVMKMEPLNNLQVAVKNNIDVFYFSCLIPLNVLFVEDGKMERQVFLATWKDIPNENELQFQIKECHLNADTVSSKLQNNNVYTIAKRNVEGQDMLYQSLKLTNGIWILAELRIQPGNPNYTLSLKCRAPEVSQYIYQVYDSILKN
# [12] = cytosolic pH regulators acting via V-ATPase – S. cerevisiae, pHLuorin, HTS validation (AID 504600; in the data active means response above about 15%;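 further: plate controls were DMSO for no effect and reference compound for full effect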); conditions: V-ATPase proton transport, at 10 µM, stronger effect = higher value
# [13] = test system: anti-desmoglein-3 scFv antibody binding to human DSG3; assay: blockers of pathogenic pemphigus antibody–desmoglein-3 binding – biochemical, validation compound set, bead-based, flow cytometry, pilot screen (AID 588368;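 active means binding below the plate cutoff, the plate median minus 3 SD, with a reading above zero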;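 further: signal is the median channel fluorescence of bead-bound GFP antibody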); conditions: Protein G beads, DSG3-Fc, scFv-GFP binding, at 10 µM, stronger effect = lower value
# [14] = Nile Red efflux blockade in pump-expressing yeast – validation compound set, multiplex, phenotypic, pilot screen (AID 588506;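 active means efflux inhibition above 0.42, the validation set average plus 4 SD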;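 further: Nile Red retained in cells so higher fluorescence means more efflux inhibition; 0 = negative control wells and 1 = enniatin B 25 µM full block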); conditions: S. cerevisiae pump-expressing triplex, Nile Red efflux flow cytometry; at 10 µM; stronger effect = higher value; the pumps come from Candida albicans
# [15] = molecular target: ATP-binding cassette sub-family B member 6 (Homo sapiens) (UniProt Q9NP58); assay: blockers of ABCB6-driven porphyrin uptake – K562-ABCB6 cells, flow cytometry, validation set, pilot screen (AID 588550;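 active means inhibition above the screen-wide mean plus 3 SD, about 51%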;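 further: 0% = DMSO wells and 100% = benzethonium chloride 70 µM positive control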); conditions: K562-ABCB6 porphyrin accumulation, 1 h, at 10 µM, stronger effect = higher value
# Sequence of ATP-binding cassette sub-family B member 6 (Homo sapiens) (Q9NP58 whole entry, looked up): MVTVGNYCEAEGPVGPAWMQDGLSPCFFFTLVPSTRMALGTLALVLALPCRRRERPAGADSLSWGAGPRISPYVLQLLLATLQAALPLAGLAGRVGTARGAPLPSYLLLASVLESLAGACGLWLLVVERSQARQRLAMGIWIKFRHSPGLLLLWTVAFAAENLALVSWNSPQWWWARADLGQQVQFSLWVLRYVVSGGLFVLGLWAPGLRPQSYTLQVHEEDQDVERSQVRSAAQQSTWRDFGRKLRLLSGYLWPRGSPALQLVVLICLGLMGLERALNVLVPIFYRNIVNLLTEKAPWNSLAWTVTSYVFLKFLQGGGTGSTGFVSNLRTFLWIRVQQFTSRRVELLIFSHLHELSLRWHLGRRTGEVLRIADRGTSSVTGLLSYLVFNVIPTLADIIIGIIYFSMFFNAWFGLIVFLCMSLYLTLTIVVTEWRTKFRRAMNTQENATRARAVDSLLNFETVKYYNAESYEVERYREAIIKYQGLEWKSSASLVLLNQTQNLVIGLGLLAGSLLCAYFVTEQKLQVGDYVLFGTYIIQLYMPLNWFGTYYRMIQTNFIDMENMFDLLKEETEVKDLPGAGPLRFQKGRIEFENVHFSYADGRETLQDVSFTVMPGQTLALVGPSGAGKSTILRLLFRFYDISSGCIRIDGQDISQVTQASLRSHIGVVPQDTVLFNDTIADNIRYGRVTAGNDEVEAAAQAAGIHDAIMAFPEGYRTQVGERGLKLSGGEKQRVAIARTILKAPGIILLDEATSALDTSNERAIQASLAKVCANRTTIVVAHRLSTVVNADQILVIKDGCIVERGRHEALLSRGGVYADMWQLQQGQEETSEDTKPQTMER
# [16] = AML differentiation inducers, ER-HoxA9 marrow cells – cell-based, GFP/MAC1 double positive, flow cytometry, validation set, primary screen (AID 588685); conditions: stronger effect = higher value, normalized: vehicle 0, fulvestrant 100;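 further: compound exposure lasts four days before antibody staining and flow analysis; 0% = DMSO wells and 100% = 5 µM fulvestrant positive control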
Compound,percent of DMSO control GFP [1],GFP response vs DMSO [2],percent response of DMSO control [3],GFP response vs DMSO [4],"GFP response, % of DMSO [5]",double positive events [6] [%],vesicle binding response [6],inhibition [7],superoxide response (% of plate) [8],aptamer binding inhibition [9],response [10],inhibition [11],response [12],binding (% of control) [13],efflux inhibition (fraction of control) [14],inhibition [15],differentiation response [16]
COC(=O)c1ccccc1NC(=O)NCc1ccccc1,96.3% (inactive),131% (inactive),104% (inactive),85.8% (inactive),87.3% (inactive),63,165% (inactive),-0.33% (inactive),99% (inactive),6% (inactive),-13.3% (inactive),0.05% (inactive),1.35% (inactive),104% (inactive),-0.28 (inactive),15% (inactive),0% (inactive)
COC(=O)c1ccc(NC(=O)c2ccccc2SC)cc1,97.8% (inactive),104% (inactive),102% (inactive),106% (inactive),91.8% (inactive),58.4,132% (inactive),1.62% (inactive),109% (inactive),2% (inactive),1.63% (inactive),18.8% (inactive),-1.67% (inactive),99% (inactive),-0.26 (inactive),1% (inactive),5.13% (inactive)
COc1ccc(CN2CCC(=O)NC2=O)cc1,102% (inactive),105% (inactive),97.7% (inactive),105% (inactive),96.5% (inactive),59.9,170% (inactive),3.67% (inactive),101% (inactive),-2% (inactive),-1.29% (inactive),33.2% (inactive),-0.38% (inactive),81.3% (inactive),0.08 (inactive),2% (inactive),116% (active)
O=C(O)[C@@H](O)c1ccccc1,102% (inactive),106% (inactive),102% (inactive),121% (inactive),120% (inactive),62,168% (inactive),16.8% (inactive),97% (inactive),3% (inactive),-22.9% (inactive),10.1% (inactive),-0.22% (inactive),106% (inactive),-0.04 (inactive),3% (inactive),-11.9% (inactive)
CC1CCN(C(=O)Oc2ccccc2)CC1,105% (inactive),111% (inactive),103% (inactive),102% (inactive),107% (inactive),57.9,143% (inactive),2.93% (inactive),111% (inactive),0% (inactive),0.66% (inactive),-6.8% (inactive),0.42% (inactive),101% (inactive),0.045 (inactive),5% (inactive),-6.03% (inactive)
CCc1nc2ccccc2n1Cc1ccc(OC)c(OC)c1,98.1% (inactive),99.6% (inactive),95.7% (inactive),107% (inactive),109% (inactive),60.7,132% (inactive),3.14% (inactive),105% (inactive),3% (inactive),-19% (inactive),7.51% (inactive),2.99% (inactive),89.6% (inactive),0 (inactive),2% (inactive),18.7% (inactive)
COc1ccc(CC(=O)Nc2cccc(C(=O)Nc3ccccc3C(=O)O)c2)cc1OC,103% (inactive),102% (inactive),96.4% (inactive),103% (inactive),108% (inactive),61.5,181% (inactive),6.55% (inactive),108% (inactive),6% (inactive),-21.7% (inactive),-0.19% (inactive),2.28% (inactive),99.7% (inactive),0 (inactive),8% (inactive),26.5% (inactive)
O=C(/C=C/c1ccc(F)cc1)N1CC[C@@]2(O)CCCC[C@H]2C1,96.7% (inactive),112% (inactive),89.1% (inactive),125% (inactive),96.5% (inactive),61.1,198% (inactive),-4.52% (inactive),98.4% (inactive),3% (inactive),15.3% (inactive),-5.97% (inactive),10.1% (inactive),98% (inactive),-0.13 (inactive),7% (inactive),-13.6% (inactive)
CC(C)(C)C(=O)NCCCNc1ccc([N+](=O)[O-])cc1,103% (inactive),123% (inactive),93.9% (inactive),95.2% (inactive),104% (inactive),67.3,295% (inactive),5.49% (inactive),86% (inactive),-1% (inactive),-6.07% (inactive),22% (inactive),1.78% (inactive),110% (inactive),-0.06 (inactive),15% (inactive),12.3% (inactive)
Cc1ccnc(NS(=O)(=O)c2ccc(N)cc2)n1,102% (inactive),99.7% (inactive),106% (inactive),102% (inactive),111% (inactive),63.6,203% (inactive),19% (inactive),92.2% (inactive),-1% (inactive),5.51% (inactive),-0.12% (inactive),-1.12% (inactive),94% (inactive),-0.3 (inactive),-3% (inactive),1.28% (inactive)
CC(=O)N(CCC1(c2ccc(C)cc2)CCOC(C(C)C)C1)Cc1ccco1 (stereo not drawn),93.9% (inactive),108% (inactive),116% (inactive),82% (inactive),96.6% (inactive),46.3,74.9% (active),-16.8% (inactive),99.9% (inactive),-4% (inactive),-3.21% (inactive),3.24% (inactive),-0.03% (inactive),99.6% (inactive),0.05 (inactive),9% (inactive),-1.64% (inactive)
CC(=O)c1c(C)c(C)c2n1CCn1c(C)ccc1-2,105% (inactive),107% (inactive),93.1% (inactive),121% (inactive),107% (inactive),60.2,141% (inactive),-36.9% (inactive),99.4% (inactive),0% (inactive),-22.4% (inactive),6.32% (inactive),-6.83% (inactive),116% (inactive),-0.09 (inactive),-18% (inactive),-5.97% (inactive)
O=c1ccc2c(o1)/C(=C/C=C(Cl)Cl)CCC2,101% (inactive),101% (inactive),90.1% (inactive),110% (inactive),84% (inactive),56.9,236% (inactive),-7.25% (inactive),101% (inactive),2% (inactive),62.6% (active),60.4% (active),-6.24% (inactive),101% (inactive),-0.06 (inactive),6% (inactive),-10.4% (inactive)
CC(=O)C1=C(O)C(=O)OC1c1ccc(C)cc1 (stereo not drawn),97.1% (inactive),119% (inactive),91% (inactive),132% (inactive),106% (inactive),61,147% (inactive),17.3% (inactive),103% (inactive),2% (inactive),-1.67% (inactive),21.9% (inactive),-0.38% (inactive),101% (inactive),-0.06 (inactive),7% (inactive),5.6% (inactive)
O=S(=O)(CCc1nc2ccccc2[nH]1)c1ccc(Cl)cc1,98.6% (inactive),106% (inactive),98.6% (inactive),124% (inactive),99.7% (inactive),60.3,159% (inactive),-7.25% (inactive),104% (inactive),-2% (inactive),13.4% (inactive),-4.72% (inactive),-0.13% (inactive),103% (inactive),-0.21 (inactive),-7% (inactive),-16.8% (inactive)
CC1(C)C(=O)OC(c2cccs2)C2(CCCCC2)C1=O (stereo not drawn),99.2% (inactive),108% (inactive),96.6% (inactive),105% (inactive),97.5% (inactive),61.1,228% (inactive),-18.1% (inactive),109% (inactive),0% (inactive),3.42% (inactive),44.8% (inactive),-2.62% (inactive),97.4% (inactive),-0.01 (inactive),2% (inactive),53% (active)
Cc1ccc(N2CCN(C(=S)c3ccc(-c4cccc([N+](=O)[O-])c4)o3)CC2)cc1,98.1% (inactive),103% (inactive),109% (inactive),126% (inactive),124% (inactive),61.7,217% (inactive),-4.52% (inactive),89.3% (inactive),3% (inactive),-41.3% (inactive),1.79% (inactive),-4.54% (inactive),102% (inactive),-0.13 (inactive),3% (inactive),-9.91% (inactive)
COc1ccccc1C(=O)Nc1cc2cc(Br)ccc2oc1=O,101% (inactive),106% (inactive),96% (inactive),99.4% (inactive),101% (inactive),58.5,30.4% (inactive),-4.61% (inactive),97.2% (inactive),3% (inactive),4.22% (inactive),-7.21% (inactive),-0.54% (inactive),101% (inactive),-0.47 (inactive),12% (inactive),-5.68% (inactive)
Fc1ccc(C(c2ccc(F)cc2)N2CCN(C/C=C/c3ccccc3)CC2)cc1,94.6% (inactive),131% (inactive),104% (inactive),80.9% (inactive),97% (inactive),56.3,215% (inactive),-1.3% (inactive),108% (inactive),4% (inactive),6.79% (inactive),2.83% (inactive),-0.13% (inactive),110% (inactive),-0.02 (inactive),1% (inactive),4.09% (inactive)
